Experiment [1] can be described thus: qHTS assay to identify small molecule agonists of the vitamin D receptor (VDR) signaling pathway - cell viability counter screen (AID 743224). Also: nearly all actives have a fitted effect of over 50% in size. Also: potency is read from the fitted curve at half-maximal effect. The essentials: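 VDR-bla cells were preincubated 4 h at 37C/5% CO2, then exposed to compounds for 16 h. After the 2 h room-temperature bla FRET read, CellTiter-Glo was added to the same wells and luminescence read after 30 min.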

The nature of experiment [2]: qHTS assay to identify small molecule antagonists of the vitamin D receptor (VDR) signaling pathway - cell viability counter screen (AID 743225). Also: nearly all actives have a fitted effect of over 50% in size. Also: potency is read from the fitted curve at half-maximal effect. The essentials:
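Compounds were pinned onto VDR-bla HEK 293T cells together with 1-alpha,25-dihydroxyvitamin D3 at 3 nM final. After 16 h at 37C and 5% CO2 plus the reporter readout, cell viability was measured by CellTiter-Glo luminescence (30 min, room temperature).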

Experiment [3] in a line: qHTS assay to identify small molecule agonists of the NFkB signaling pathway - cell viability counter screen (AID 1159515; calls by dose curve; also: nearly all actives have a fitted effect of over 55% in size; also: potency is read from the fitted curve at half-maximal effect). The essentials: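 NFkB-bla ME-180 cells, 2,000/well, were plated overnight at 37 C, 5% CO2, then exposed to compounds in DMSO for 5 hr. After the bla FRET read, CellTiter-Glo was added to the same wells; luminescence was read after 30 min at room temperature.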
In general terms: Quantitative high-throughput screening tests each substance at several concentrations.

Experiment [4] can be described thus: qHTS assay to identify small molecule agonists of the endoplasmic reticulum stress response signaling pathway - cell viability counter screen (AID 1159517; calls by dose curve; also: nearly all actives have a fitted effect of over 50% in size; also: potency is read from the fitted curve at half-maximal effect). The essentials:
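Cells, HeLa ESRE-bla; density, 1,500/well; dosing, 5 hr at 37 C, 5% CO2; readout, CellTiter-Glo luminescence after 30 min RT.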

A short description of experiment [5]: qHTS assay to identify small molecule antagonists of the retinoid-related orphan receptor gamma (ROR-gamma) signaling pathway - cell viability counter screen (AID 1159520). Also: nearly all actives have a fitted effect of over 50% in size. Also: potency is read from the fitted curve at half-maximal effect. The essentials:
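Cytotoxicity was read from cellular ATP (CellTiter-Glo luminescence) after 16 hr at 37 C with 1 uM doxycycline induction. The inducer was added 2 hr after compound transfer to Tet-on ROR gamma CHO cells.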

The target of experiment [6] is Nuclear receptor ROR-gamma (Homo sapiens) (UniProt P51449). Put plainly: qHTS assay to identify small molecule antagonists of the retinoid-related orphan receptor gamma (ROR-gamma) signaling pathway (AID 1159521; also: nearly all actives have a fitted effect of over 50% in size; also: potency is read from the fitted curve at half-maximal effect). The essentials: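 Test compounds were applied to Tet-on RORγ CHO cells 2 h ahead of doxycycline hyclate (1 uM final). Luciferase reporter activity was quantified by luminescence after 16 h at 37 C and 5% CO2.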

The nature of experiment [7]: qHTS assay to identify small molecule agonists of the AP-1 signaling pathway - cell viability counter screen (AID 1159525; calls by dose curve; also: nearly all actives have a fitted effect of over 55% in size; also: potency is read from the fitted curve at half-maximal effect). The essentials:
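Luminescent ATP readout (Cell Titer Glo, 30 min RT), normalised to DMSO and tetra n-octyl ammonium bromide controls. Cells were ME-180 AP-1-bla in 0.5% dialyzed FBS Opti-MEM, with a 5 h, 37 °C compound exposure.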

Experiment [8] can be described thus: qHTS assay to identify small molecule agonists of the RXR signaling pathway - cell viability counter screen (AID 1159529). Also: nearly all actives have a fitted effect of over 50% in size. Also: potency is read from the fitted curve at half-maximal effect. The essentials: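 Compounds dissolved in DMSO were pinned onto HEK 293T cells carrying a beta-lactamase reporter under RXR-alpha control and incubated 16 hr. Cytotoxicity was then quantified by CellTiter-Glo luminescence.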
Experiment [9] can be described thus: qHTS assay to identify small molecule antagonists of the retinoid acid receptor (RAR) signaling pathway - cell viability counter screen (AID 1159551). Also: nearly all actives have a fitted effect of over 35% in size. Also: potency is read from the fitted curve at half-maximal effect. The essentials:
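C3RL4 cells were seeded overnight at 37 C, then treated with compounds plus 1 uM (final) retinol for 6 h at 37 C. Viability was read as ATP by CellTiter-Glo luminescence after 30 min at room temperature.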

Experiment [10] in a line: qHTS assay to identify small molecule antagonists of the retinoic acid receptor (RAR) signaling pathway (AID 1159552; also: nearly all actives have a fitted effect of over 50% in size; also: potency is read from the fitted curve at half-maximal effect). The essentials: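 Test chemicals and DMSO controls were pin-transferred onto C3RL4 cells a day after seeding; retinol (1 uM final) followed at once. Luminescent reporter output was quantified after 6 hr of co-incubation and 30 min with detection reagent.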

Experiment [11] in a line: qHTS assay to identify small molecule antagonists of the estrogen related receptor (ERR) signaling pathway from Tox21 library - cell viability counter screen (AID 1224834). Also: nearly all actives have a fitted effect of over 30% in size. Also: potency is read from the fitted curve at half-maximal effect. The essentials: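 ERR reporter cells were plated 6 h before compound addition, then exposed to test compounds in DMSO for 17.5 h at 37 C. Viability was read as CellTiter-Fluor fluorescence after a 30-minute incubation at 37 C.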

Experiment [12] addresses Luciferin 4-monooxygenase (Photinus pyralis) (UniProt P08659). Put plainly: qHTS assay to identify small molecule inhibitors of firefly luciferase (AID 1224835). Also: nearly all actives have a fitted effect of over 25% in size. Also: potency is read from the fitted curve at half-maximal effect. The essentials:
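Inhibition of purified Photinus luciferase is measured by luminescence. Substrate levels (D-luciferin, ATP) sit at their KM values. Each compound is tested in a concentration series.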

Experiment [13] concerns the target Retinoic acid receptor RXR-alpha (Homo sapiens) (UniProt P19793). The experiment can be described thus: qHTS assay to identify small molecule agonists of the RXR signaling pathway (AID 1159527; calls by dose curve; also: nearly all actives have a fitted effect of over 35% in size; also: potency is read from the fitted curve at half-maximal effect). The essentials: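 Using 9-cis retinoic acid as the reference agonist, chemicals were tested in HEK 293T cells […] for 16 hr; substrate loading lasted 2 hr at room temperature.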

Experiment [14] can be described thus: qHTS assay to identify small molecule agonists of the retinoic acid receptor (RAR) signaling pathway (AID 1159553). Also: potency is read from the fitted curve at half-maximal effect. The essentials:
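C3RL4 cells carrying a RARE luciferase reporter were plated overnight at 37 C, then exposed to compounds in DMSO for 6 hr at 37 C and 5% CO2. Luminescence was read 30 min after luciferase reagent addition at room temperature.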

Experiment [15] in a line: qHTS assay to identify small molecule agonists of the AP-1 signaling pathway (AID 1159526; calls by dose curve).

Inconclusive results are not listed. Calls of active or inactive are those of the source. Unless noted, calls follow the shape of the dose curve; as a rule, active = well fitted curve in the direction sought with a large enough effect in the repeat runs; inconclusive = weak or mixed curves; inactive = no such curve, though single readings can be large; an effect the other way counts as inactive or inconclusive.

Chain of Retinoic acid receptor RXR-alpha (Homo sapiens) (P19793 whole entry, looked up): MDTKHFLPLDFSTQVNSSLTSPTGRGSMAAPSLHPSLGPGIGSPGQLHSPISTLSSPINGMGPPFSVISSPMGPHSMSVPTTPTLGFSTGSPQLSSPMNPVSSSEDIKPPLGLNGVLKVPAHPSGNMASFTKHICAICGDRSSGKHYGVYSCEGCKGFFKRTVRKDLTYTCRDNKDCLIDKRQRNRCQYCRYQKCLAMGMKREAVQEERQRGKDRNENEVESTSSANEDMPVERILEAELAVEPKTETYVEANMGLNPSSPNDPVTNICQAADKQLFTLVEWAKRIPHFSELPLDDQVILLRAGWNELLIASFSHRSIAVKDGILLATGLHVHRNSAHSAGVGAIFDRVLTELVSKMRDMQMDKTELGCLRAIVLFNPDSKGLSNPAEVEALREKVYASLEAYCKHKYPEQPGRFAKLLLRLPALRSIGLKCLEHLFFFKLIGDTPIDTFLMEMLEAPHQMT
Chain of Luciferin 4-monooxygenase (Photinus pyralis) (P08659 whole entry, looked up): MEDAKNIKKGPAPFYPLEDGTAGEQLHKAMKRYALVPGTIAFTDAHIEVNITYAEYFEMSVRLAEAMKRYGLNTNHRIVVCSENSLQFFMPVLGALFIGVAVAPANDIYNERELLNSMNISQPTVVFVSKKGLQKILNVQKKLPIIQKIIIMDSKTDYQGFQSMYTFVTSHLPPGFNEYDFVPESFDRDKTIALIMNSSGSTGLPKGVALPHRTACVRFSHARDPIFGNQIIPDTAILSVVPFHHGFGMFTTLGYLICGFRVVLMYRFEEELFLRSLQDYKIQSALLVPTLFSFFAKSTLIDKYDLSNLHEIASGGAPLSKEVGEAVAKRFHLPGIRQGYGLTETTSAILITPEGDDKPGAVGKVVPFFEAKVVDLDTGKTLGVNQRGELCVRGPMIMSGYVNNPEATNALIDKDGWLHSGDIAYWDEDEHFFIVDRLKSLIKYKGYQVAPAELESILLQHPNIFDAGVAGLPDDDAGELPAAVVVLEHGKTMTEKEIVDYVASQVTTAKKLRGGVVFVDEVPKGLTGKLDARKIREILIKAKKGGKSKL

Regarding `CC(C)(C)CC(C)(C)c1ccc(O)c(Cc2ccc(Cl)cc2Cl)c1`, the Potency in experiment [1] is 23.7 µM (active); in experiment [2] it was 15.1 µM (active); in experiment [3], 16.9 µM (active); in experiment [4], 21.3 µM (active); in experiment [5], 23.7 µM (active); in experiment [6] it was 18.8 µM (active). The Potency in experiment [7] was 15.1 µM (active); in [8] it was 7.56 µM (active); in experiment [9] it was 26.6 µM (active); in [10], 13.3 µM (active); in experiment [11] it was 23.7 µM (active). Also, the Potency entry in [12] was “inactive”.
Regarding `CC(C)CCCCCCCCCCCCCCC(=O)O`, the Potency entry in experiment [2], in [3], in [4], in experiment [8], in experiment [9] and in [14] was “inactive” each time. The Potency result in experiment [11] was “inactive”. The Potency in experiment [5] was 68.6 µM (active); in experiment [6], 54.5 µM (active); in [7] it was 24.5 µM (active); in [13] it was 11 µM (active); in experiment [12], 35.6 µM (active).
With `N=C1C=CC(=C(c2ccc(N)cc2)c2ccc(N)cc2)C=C1`, the Potency entry in experiment [3], in experiment [4], in [7], in [8] and in [14] was “inactive” throughout. For the same compound, the Potency in experiment [5] was 13.7 µM (active); in experiment [6], 15.4 µM (active); in [9], 19.3 µM (active); in [10] it was 13.7 µM (active); in experiment [11], 21.7 µM (active); in experiment [12] it was 20 µM (active).
With `CCCC/C=C/CCCCO`, the Potency result in [1], in experiment [2], in experiment [3], in experiment [4], in [5] and in [6] was “inactive” in each case. The Potency result in [7], in [8], in experiment [9], in [11] and in experiment [12] was “inactive” throughout.
`CCN(C(=O)c1cc(C)cc(OC[C@H](C)Nc2ccncc2)c1)C(C)C`: the Potency result in [1], in experiment [2], in [3], in experiment [4], in [5] and in experiment [6] was “inactive” in each case. The Potency entry in [7], in experiment [8], in experiment [9], in [10], in experiment [14] and in experiment [11] was “inactive” throughout. Further, in [12], the Potency result was “inactive”.
As to `Nc1ccc2c3c(cccc13)-c1ccccc1-2`, the Potency entry in [3], in experiment [4], in [5], in [6] and in experiment [7] was “inactive” in each case.
For the compound `CCCCCCCCCCCCc1ccc(O)cc1`, the Potency in experiment [1] is 12.3 µM (active); in experiment [2], 17.4 µM (active); in [3] it was 24.5 µM (active); in experiment [4], 21.9 µM (active); in [5], 30.6 µM (active); in [6] it was 24.3 µM (active). The Potency in [7] was 17.4 µM (active); in [8], 13.8 µM (active); in [9] it was 61.1 µM (active); in experiment [10], 48.6 µM (active); in experiment [11], 54.5 µM (active). In addition, the Potency result in experiment [12] is “inactive”.
Take `CC1=C(/C=C/C(C)=C/C=C/C(C)=C/C=O)C(C)(C)CCC1`: the Potency was 15.4 µM (active) in experiment [1]; 13.7 µM (active) in experiment [2]; 38.7 µM (active) in [3]; 38.7 µM (active) in experiment [4]; 24.2 µM (active) in [5]; 30.5 µM (active) in [6]. The Potency was 34.5 µM (active) in [7]; 0.345 µM (active) in experiment [13]; 19.4 µM (active) in [8]; 0.542 µM (active) in [14]; 27.1 µM (active) in experiment [11].
Regarding `O=C(N/N=C/c1ccccc1O)c1ccncc1`, the Potency entry in [3], in experiment [4], in experiment [5], in [7], in [8] and in experiment [9] was “inactive” each time. Moreover, the Potency entry in [10] was “inactive”. Also, the Potency in experiment [6] was 23.7 µM (active); in [14], 29.8 µM (active); in [11], 9.44 µM (active).
`O=S1(=O)CC(Cl)(Cl)C(Cl)(Cl)C1`: the Potency in [1] was 2.19 µM (active); in [2], 4.36 µM (active); in experiment [3] it was 5.49 µM (active); in [4], 4.9 µM (active); in [5], 6.11 µM (active); in experiment [6] it was 2.17 µM (active). The Potency in experiment [7] is 4.9 µM (active); in experiment [8], 4.36 µM (active); in experiment [9] it was 15.4 µM (active); in experiment [11], 15.4 µM (active). In addition, in [12], the Potency entry is “inactive”.
Turning to `O=C(O)c1cc(O)c2c(c1)C(=O)c1cccc(O)c1C2=O`, the Potency result in experiment [1], in [2], in [3], in experiment [4], in experiment [5] and in experiment [6] was “inactive” in each case. Moreover, the Potency result in [7], in experiment [8], in experiment [9] and in experiment [11] was “inactive” in each case.
On to `N=C1N=C(N)c2ccccc21`, for which the Potency entry in [2], in experiment [3], in experiment [7], in experiment [13], in experiment [8] and in experiment [12] was “inactive” in each case. In addition, the Potency in experiment [4] was 21.9 µM (active); in [5], 43.3 µM (active); in [6] it was 48.6 µM (active); in experiment [11] it was 43.3 µM (active).
As for `CCCCC(CC)CN=C(N)NC(N)=NCCCCCCN=C(N)NC(N)=NCC(CC)CCCC` (configuration not stated), the Potency is 23.7 µM (active) in experiment [1]; 7.56 µM (active) in experiment [2]; 19 µM (active) in [3]; 16.9 µM (active) in experiment [4]; 26.6 µM (active) in experiment [5]; 26.6 µM (active) in experiment [6]. For the same compound, the Potency in experiment [7] was 10.7 µM (active); in experiment [8], 8.49 µM (active); in experiment [9], 29.8 µM (active); in experiment [10] it was 11.9 µM (active); in [11], 11.9 µM (active). Moreover, in experiment [12], the Potency result was “inactive”.
With `CCCCN1CCCC[C@H]1C(=O)Nc1c(C)cccc1C`, the Potency result in experiment [1], in experiment [2], in experiment [3], in [4], in experiment [5] and in experiment [6] was “inactive” throughout. For the same compound, the Potency entry in experiment [7], in experiment [13], in experiment [8], in experiment [9], in experiment [10] and in experiment [14] was “inactive” each time. The Potency result in experiment [11] and in experiment [12] was “inactive” throughout.
As for `Cc1cccc(CN2CCN(C(c3ccccc3)c3ccc(Cl)cc3)CC2)c1` (configuration not stated), the Potency entry in experiment [3], in [4], in experiment [5], in [6], in [7] and in [15] was “inactive” each time. Further, the Potency result in experiment [9], in [11] and in [12] was “inactive” throughout.
As for `Cc1cc(O)c(C(C)(C)C)cc1C(C)(C)C`, the Potency was 21.9 µM (active) in experiment [2]; 49 µM (active) in experiment [3]; 24.5 µM (active) in experiment [4]; 54.5 µM (active) in [5]; 54.5 µM (active) in experiment [6]; 21.9 µM (active) in [7]. In addition, the Potency is 21.9 µM (active) in [8], 43.3 µM (active) in experiment [9], 54.5 µM (active) in experiment [10] and 54.5 µM (active) in [11]. Moreover, the Potency entry in experiment [12] was “inactive”.
Turning to `O=C(OCC(COC(=O)c1ccccc1)(COC(=O)c1ccccc1)COC(=O)c1ccccc1)c1ccccc1`, the Potency result in experiment [1], in [3], in experiment [4], in experiment [5], in experiment [6] and in experiment [7] was “inactive” in each case. The Potency result in [13], in [8], in experiment [9], in [10], in experiment [14] and in experiment [11] was “inactive” each time. Moreover, in [12], the Potency result is “inactive”.

These data come from PubChem BioAssay (Tox21).
